“And” between values parts separate entries of the source, which are not always exact repeats. Equal entries are not always repeated. The whole screen tested about 280,000 compounds, of which about 2,600 (0.93%) were called active. About 8% were inconclusive and are not listed. Calls follow the shape of the dose curve; as a rule, active = well fitted curve in the direction sought with a large enough effect; inconclusive = small, poorly fitted or top-dose-only effect; inactive = flat fitted curve, though single readings scatter. Shown is part of a subset that was picked to be rich in actives. A call without a number means that no potency is given here.
assay: Counterscreen qHTS for Inhibitors of Tau Fibril Formation, Fluorescence Polarization; details: tau K18 P301L (four-repeat tau fragment) Alexa594 fluorescence, heparin fibrillization; series mostly up to 57.7 µM; also: nearly all actives have a fitted effect of over 55% in size
Text: NIH Molecular Libraries Probe Production Network [MLPCN]
NIH Chemical Genomics Center [NCGC]
Assay Provider: Carlo Ballatore, University of Pennsylvania
The microtubule-associated protein tau is an abundant protein in the axons of neurons that stabilizes microtubules. With its ability to modulate microtubule dynamics, tau contributes directly or indirectly, to key structural and regulatory cellular functions. Particularly important is the influence tau exerts on axonal transport, which allows signaling molecules, trophic factors and other essential cellular constituents to travel along the axons. Under pathological conditions, tau becomes sequestered into insoluble aggregates called neurofibrillary tangles. This phenomenon is believed to have pathological consequences by promoting axonal transport deficits that ultimately lead to synaptic dysfunction and neuronal loss. To identify inhibitors of tau aggregation, a heparin-induced tau fibril formation assay was used that employed a recombinantly expressed fragment of tau, K18 (Q242-E372), bearing a P301L mutation (Gustke et al. 1994; Hong et al. 1998). […] Total fluorescence (555 nm excitation and 632 nm emission) was measured to identify fluorescent or absorbent compounds at this wavelength. Such compounds may be artifacts that interfere with the Alexa 594 Tau fluorescence polarization assay.
Gustke, N., B. Trinczek, et al. (1994). "Domains of tau protein and interactions with microtubules." Biochemistry 33(32): 9511-22.
Hong, M., V. Zhukareva, et al. (1998).
Li, W. and V. M. Lee (2006). "Characterization of two VQIXXK motifs for tau fibrillization in vitro." Biochemistry 45(51): 15692-701.
von Bergen, M., S. Barghorn, et al. (2001). "Mutations of tau protein in frontotemporal dementia promote aggregation of paired helical filaments by enhancing local beta-structure." J Biol Chem 276(51): 48165-74.
NCGC Assay Protocol Summary:
For screening, 2 uL/well human K18 P301L (15 uM unlabeled and 0.24 uM Alexa 594-labeled tau final concentrations) in reagent buffer (100 mM sodium acetate pH 7) was dispensed into black solid 1536-well plates (Grenier) using a solenoid-based dispenser. Following transfer of 23 nL compound or DMSO vehicle by a pin tool, 2 uL/well heparin (20 uM final concentration) in reagent buffer was added and the plate centrifuged 15 s at 1000 RPM. Plates were incubated 6 hr at 37 C and then 1 uL/well ThT (30 uM final concentration) was added. After a 1 hr ambient incubation, the plates were read by an Envision (Perkin Elmer) to monitor Alexa 594 FP (555 nm excitation and 632 nm emission).
Keywords: NIH Roadmap, MLPCN, MLI, MLSMR, NCGC, qHTS, tau, tauopathies, Alzheimer's disease, fibril, neurodegeneration, aggregation
Potency is read from the fitted curve at half-maximal effect; tags tell the direction and shape of the fitted curve or compound fluorescence and quenching.

Which Potency does the source give for `CC(C)(C)c1ccc(S(=O)(=O)Nc2ccc(O)c(Sc3nc4ccccc4s3)c2)cc1` here?
Its Potency is 8.91 µM [quencher] (active).

For `O=C(OCC1O[C@@H](OC(=O)c2cc(O)c(O)c(O)c2)[C@@H](OC(=O)c2cc(O)c(O)c(O)c2)[C@@H](OC(=O)c2cc(O)c(O)c(O)c2)[C@@H]1OC(=O)c1cc(O)c(O)c(O)c1)c1cc(O)c(O)c(O)c1` (stereo not given in full), which Potency is on record?
The Potency was 10 µM [quencher] (active).

With `CO[C@@H]1C[C@@H](C[C@H]2CC[C@H](C)[C@@H]([C@@H](C)C(=O)O)O2)O[C@]2(O[C@](C)([C@H]3CC[C@@](C)(C4OC([C@H]5O[C@@](O)(CO)[C@H](C)C[C@@H]5C)C[C@@H]4C)O3)C[C@H]2C)[C@@H]1C` (stereo not given in full) as the compound, how does the Potency read?
The Potency was “inactive”.

With `c1ccc2sc(SNC3CCCCC3)nc2c1` as the compound, how does the Potency read?
Its Potency is “inactive”.

Which Potency does the source give for `CC(=O)c1c(O)c(C)c(O)c(Cc2c(O)c3c(c(C(=O)/C=C/c4ccccc4)c2O)OC(C)(C)C=C3)c1O` here?
The Potency was 15.8 µM [quencher] (active) and 12.6 µM [quencher] (active).

For `N#CC(C#N)=Cc1cc(O)c(O)c([N+](=O)[O-])c1`, which Potency is on record?
The Potency was “inactive”.

With `CN(C)C1C(=O)C(C(N)=O)=C(O)[C@@]2(O)C(=O)C3=C(O)c4c(O)cccc4[C@@](C)(O)C3C[C@@H]12` (stereo not given in full) as the compound, how does the Potency read?
The Potency was “inactive”.

For `CCCCCCCCCCCCCC(=O)O[C@@H]1[C@@H](C)[C@@]2(O)[C@@H](C=C(CO)C[C@]3(O)C(=O)C(C)=C[C@@H]23)[C@@H]2C(C)(C)[C@]12OC(C)=O`, which Potency is on record?
Its Potency is “inactive”.

Which Potency does the source give for `CCCN(C/C=C/I)C1CCc2ccc(O)cc2C1` (stereo not given) here?
Its Potency is “inactive”.

With `CC[C@]1(O)C(=O)OCc2c1cc1n(c2=O)Cc2cc3ccccc3nc2-1` as the compound, how does the Potency read?
The Potency was “inactive”.

Which Potency does the source give for `C=CCN1CCC2(C)c3cc(O)ccc3CC1[C@@H]2C` (stereo not given in full) here?
The Potency was “inactive”.

With `COC1CC(OC2CC[C@@]3(C=O)C4CC[C@]5(C)C(C6=CC(=O)OC6)CC[C@@]5(O)C4CC[C@]3(O)C2)OC(C)C1O` (stereo not given in full) as the compound, how does the Potency read?
The Potency was “inactive”.

Which Potency does the source give for `CN(C)[C@@H]1C(=O)C(C(N)=O)=C(O)[C@@]2(O)C(=O)C3=C(O)c4c(O)cccc4[C@@](C)(O)C3CC12` (stereo not given in full) here?
Its Potency is “inactive”.

With `COc1ccccc1-c1[se]c2ccccc2c1I` as the compound, how does the Potency read?
The Potency was “inactive”.

Which Potency does the source give for `CC[C@@H]1CN2CC[C@@H]1C[C@H]2[C@H](O)c1ccnc2ccc(OC)cc12` here?
Its Potency is “inactive”.

Reference: PubChem BioAssay AID1463 (National Center for Advancing Translational Sciences (NCATS), 2008)
